# MLLE-PAM2 inh: blocks PAM2 peptide binding to the PABP1 MLLE domain; inhibition, % at 20 µM; P11940; GST-MLLE / FITC-PAM2 fluorescence polarization; hit rate 0.36% among 360,000; AID 588489; in the data active = inhibition above about 35%, passing the limit was not always enough;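 also: plate controls were DMSO wells with GST-MLLE for no effect and wells lacking GST-MLLE protein for full effect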
# Target sequence (P11940 whole entry, looked up, the tested form may be a part): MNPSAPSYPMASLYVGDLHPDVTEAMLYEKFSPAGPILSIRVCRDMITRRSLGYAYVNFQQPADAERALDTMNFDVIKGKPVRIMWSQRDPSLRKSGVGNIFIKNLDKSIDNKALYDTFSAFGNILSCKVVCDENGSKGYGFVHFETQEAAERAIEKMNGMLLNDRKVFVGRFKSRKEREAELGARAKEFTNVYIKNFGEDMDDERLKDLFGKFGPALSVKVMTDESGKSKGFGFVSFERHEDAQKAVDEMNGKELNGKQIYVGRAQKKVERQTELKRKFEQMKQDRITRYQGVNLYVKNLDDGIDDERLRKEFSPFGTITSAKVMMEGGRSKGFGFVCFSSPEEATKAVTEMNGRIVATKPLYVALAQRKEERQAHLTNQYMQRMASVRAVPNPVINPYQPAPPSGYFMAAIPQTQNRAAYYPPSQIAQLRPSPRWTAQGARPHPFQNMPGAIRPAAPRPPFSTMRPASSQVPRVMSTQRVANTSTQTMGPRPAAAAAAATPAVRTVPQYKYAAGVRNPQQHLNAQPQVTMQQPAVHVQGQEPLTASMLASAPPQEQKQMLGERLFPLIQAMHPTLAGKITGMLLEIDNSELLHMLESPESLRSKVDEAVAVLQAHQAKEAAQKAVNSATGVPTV
# PERK inhibitor: inhibitors of human PERK kinase; inhibition, % at 5.6 µM; Q9NZJ5; CHO PERK-DD fusion, SEAP luminescence translation reporter; hit rate 0.17% among 220,000;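 active = inhibition above the mean inhibition of all tested compounds plus 3 SD, set separately per screening campaign, cut at about 2.9% in these data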;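 also: PERK kinase domain activated by AP20187 dimerizer at 100 nM; 0% = DMSO with dimerizer and 100% = rapamycin at 8.4 µM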
# PABP FP inh: blocks human PABP binding to poly(A) RNA. fluorescence polarization. inhibition, % at 35 µM. P11940. hit rate 1% among 290,000;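 also: calls also rest on retests at 20 µM and on dose response follow-up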
# eIF4E-4G inh: blocks eIF4E binding to eIF4G; TR-FRET eIF4E-eIF4GI(517-606) binding, 2 h; inhibition, % at 21.7 µM; hit rate 0.37% among 220,000;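 active = inhibition above about 30%, limit read from the data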;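 also: 0% = full FRET control wells and 100% = background wells lacking eIF4GI fragment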
# eIF4H FP inh: inhibitors of RNA binding by human eIF4H. Q15056. eIF4H fluorescence polarization binding assay. inhibition, % at 35 µM. hit rate 0.94% among 290,000. AID 2012;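 also: calls also rest on retests at 20 µM and on dose response follow-up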
# Starred values were filed as active, the others as inactive; ? = inconclusive; / = no result shown; + = active, no number. This is a sample that favours compounds with a hit; in the whole collection about 1.6% have one here. Unless noted, no rule for the calls is given here.
SMILES,MLLE-PAM2 inh,PERK inhibitor,PABP FP inh,eIF4E-4G inh,eIF4H FP inh
O=C(Nc1cc(Cl)ccc1Cl)c1noc2c1CCCC2,7.1,/,16.9,-14.6,-7.3
COCCCn1c(=NC(=O)c2ccncc2)c(C#N)cc2c(=O)n3cccc(C)c3nc21,88.1,-0.8,?,5.6,?
CC1(C)Cc2c(sc3ncn4c(=S)[nH]nc4c23)CO1,25.7,0.2,-12.6,3.0,13.5
Cc1c(Cl)ccc2c(C(N)=O)cc(-c3ccccn3)nc12,-0.9,0.4,16.7,1.6,30.9
Cc1ccc(NC(=O)c2cc(-c3ccco3)nc3ccccc23)cc1S(=O)(=O)N1CCOCC1,-4.9,-0.6,1.2*,9.5,66.0*
Cc1ccc(C2C(C#N)=C(N)N(c3cccnc3)C3=C2C(=O)CCC3)s1 (stereo not drawn),-7.5,0.5,?,0.0,?
COc1ccnc(CSC(N)=Nc2ccccc2OC)c1,31.7,1.2,9.9,6.9,18.8
CCN1CC2=C(OC(N)=C(C#N)C2c2cccs2)/C(=C\c2cccs2)C1 (stereo not drawn),-52.0,-0.1,103.6*,0.1,97.6*
COc1ccccc1-c1noc(-c2ccccc2)n1,2.6,0.6,0.9,86.7*,-1.5
COc1ccc(Cc2nnc(NC(=O)Cc3cccs3)s2)cc1OC,-12.6,0.2,-13.7,36.8*,1.7
CC(OC(=O)CC1CCCC1)C(=O)Nc1ccc(Cl)cn1 (stereo not drawn),12.0,/,/,/,/
CCCC1C(c2ccc(OC)cc2)C(C#N)(C#N)C2(C#N)CC1(N)NC2=O (stereo not drawn),-0.3,-0.1,42.2*,-11.4,58.1
O=C(CNC(=S)NC(=O)c1ccc(Cl)cc1)c1ccccc1,24.9,0.3,14.4,-6.7,-1.7
O=C1COc2ccc(S(=O)(=O)N3CCc4ccccc43)cc2N1,-1.8,1.6,2.3,-2.2,-2.9
CCC(C(=O)NC(C)CCc1ccco1)n1nc(C)n2c(cc3occc32)c1=O (stereo not drawn),-3.2,-0.6,1.9,49.8*,0.4
CCOc1ccccc1NC(=O)CCS(=O)(=O)c1ccc(Br)cc1,8.6,/,46.5*,/,84.5*
COc1cc(/C=c2\sc3nc(=O)c(-c4ccccc4)nn3c2=O)ccc1OCCC(C)C,52.2,-0.1,0.1,-2.4,9.7
O=C(c1ccc([N+](=O)[O-])cc1)N1CCc2ccccc2C1,3.8,0.4,65.3*,2.2,4.6*
O=C(CN1C(=O)c2ccccc2S1(=O)=O)NCc1ccccc1,-0.4,/,-0.4,/,3.7
CN(C)Cc1c(O)c(Cl)cc2c3c(c(=O)oc12)CCCC3,10.4,-1.5,49.5*,4.9,64.0*
Cc1ccc(-c2ccc(CCC(=O)O)o2)cc1,8.9,0.6,-5.2,0.1,-8.5
Cc1c(NC(=O)c2ccc(N(Cc3ccccc3)S(C)(=O)=O)cc2)c(=O)n(-c2ccccc2)n1C,-4.2,0.8,-2.0,-1.5,-12.3
Cc1ccc(N2CC(C(=O)Nc3cc(C)on3)CC2=O)cc1 (stereo not drawn),1.6,2.9*,8.0,-5.4,7.3
O=C1C2C3C=CC(CC3)C2C(=O)N1c1nccs1 (stereo not drawn),13.2,1.1,+,7.0,104.9*
COc1ccc(C(=O)NC(=S)Nc2ccc3c4c(cccc24)CC3)cc1OC,12.1,0.6,63.7*,10.1,12.1*
SMILES,MLLE-PAM2 inh,PERK inhibitor,PABP FP inh,eIF4E-4G inh,eIF4H FP inh
CCN1CCc2c(C#N)c(N3CCOCC3)nc(NCCO)c2C1,78.8*,1.2,47.7,-0.6,40.8
CCOC(=O)Cc1c[nH]c(=S)[nH]c1=O,39.9*,1.1,1.7,5.4,-3.1
Cc1ccc(S(=O)(=O)N2CCN(C(=O)COC(=O)/C=C/c3ccccc3F)CC2)c(C)c1,-16.3,/,/,/,/
O=C(O)c1cc(S(=O)(=O)O)ccc1O,1.3,1.5,1.1,-4.5,-8.1
O=C(NC1=NCCS1)c1ccc(C(F)(F)F)cc1,6.9,/,-2.1,/,-8.7
Cc1cc(N2CCC(C)CC2)c(F)cc1[N+](=O)[O-],-0.7,0.3,7.9,2.9,-0.4
Cc1cccc(N2C(=O)CC(Sc3ccccc3C(=O)O)C2=O)c1 (stereo not drawn),24.4,0.7,-1.3,3.7,-1.7
Cc1cccc(CN2C(=O)N/C(=C/c3ccc(C)s3)C2=O)c1,-73.8,-0.5,88.0*,-1.6,68.8*
Fc1ccc(-[n+]2nc(Nc3ccccc3)sc2-c2cccc(Cl)c2Cl)cc1,50.0*,/,17.3,/,-7.8
COCCN(CCOC)Cc1c(O)ccc2c1O/C(=C\c1ccco1)C2=O,70.5,/,86.1*,/,91.0*
CCCCn1c(SCC(=O)NCCOC)nc2ccc(N3CCOCC3)cc2c1=O,-27.9,-0.9,6.6,3.1,11.7
O=C(Cn1cnc2c(nnn2-c2ccccc2)c1=O)N1CCOCC1,-4.9,-0.7,69.6*,-3.3,+
COc1ccccc1NC(=O)Cn1cnc2c(nnn2-c2ccc(C)cc2)c1=O,-2.2,0.3,-11.4,1.8,-8.1
CN1c2cccc3cccc(c23)N(C)C1(C)C,18.7,-0.8,55.3*,9.5,73.2*
c1ccn2cc(-c3ccc4c(c3)OCO4)cc2c1,-9.8,-0.2,45.9,7.8,64.2*
O=C(O)CN1C(=O)/C(=C\c2cc(Br)ccc2OCc2ccccc2F)SC1=S,29.7,/,15.8,/,1.5
CC(=O)C1C(c2ccccc2)c2c(noc2C)CC1(C)O (stereo not drawn),-16.0,3.2*,7.8,1.8,-3.3
O=C(/C=C/c1ccco1)NC(=S)Nc1ccccc1N1CCOCC1,22.2,-0.8,-0.9,2.5,0.5
Cc1ccc(CN2CCN(C(=O)CCC(=O)Nc3nnc(C(C)C)s3)CC2)c(C)c1,0.2,/,2.4,/,0.1
O=C(NCc1ccco1)c1sc(=S)n2c1[nH]c(=O)c1ccccc12,44.6*,0.7,23.4,4.4,5.0
C/C(=N\NC(=O)c1cccc(N/N=C(\C)c2ccco2)c1)c1ccco1,-18.7,0.7,+,13.9,90.2*
CN(Cc1ccc(F)cc1)C(=O)c1sccc1-c1ccccc1,6.4,/,50.1*,/,14.6
O=C(COC(=O)c1c(F)cccc1F)Nc1ccc2[nH]c(=O)[nH]c2c1,-13.8,0.8,11.1,7.1,57.0*
Cc1oc2ccc(O)cc2c1C(=O)c1ccc([N+](=O)[O-])cc1,-3.5,1.4,66.2*,2.7,+
c1ccc(-c2nn3c(Cn4nnc5ccccc54)nnc3s2)nc1,30.4,-0.6,46.6,19.1,69.7*

# Screening data: PubChem BioAssay, several laboratories
